Assay results as given in ChEMBL document CHEMBL4513216, “Probing the Open Global Health Chemical Diversity Library for Multistage-Active Starting Points for Next-Generation Antimalarials” (ACS Infect Dis, 2020).
Among all 69,000 compounds or so, about 8,600 (12%) showed an effect of 50% or more. Many of the other results were omitted from the sample, so strong results are more common in it than they were.

Test system: Plasmodium berghei
Test: Screen against P. berghei liver stage (PbLuc), transformed with Luciferase, at 10uM
Type: functional, HepG2
Conditions: tested at 10 uM

| Structure (SMILES) | INHIBITION |
| --- | --- |
| CN(Cc1cccc(OC(F)(F)F)c1)Cc1cnn(C)c1 | -6.51% |
| O=C(COc1ccccc1)N1CCCC1c1ccc[nH]1 (stereo not drawn) | -23.3% |
| CCC(NC(=O)C1CCN(S(C)(=O)=O)CC1)c1ccc(C)cc1 (stereo not drawn) | 33% |
| Cc1ccccc1C(=O)Nc1cnn(CCN2CCOCC2)c1 | -21.3% |
| Cc1cnn(CCNCc2c(C)nn(C)c2Cl)c1 | 19.2% |
| CC(C)N1[C@H](Cn2cncn2)C[C@@H]2CN(c3ncccn3)CC[C@@H]21 | 20.1% |
| CN(CC(=O)NC(C)(C)C)Cc1cccc2c1OCCO2 | 65% |
| CCN(Cc1cccc2c1OCO2)C(=O)NC1CC1 | 36.4% |
| CCc1ncc(CN[C@@H]2CCCN(C(C)=O)[C@H]2c2ccc(C)s2)cn1 | 23.2% |
| Cc1nc2c(c(NC(C)c3nnn[nH]3)n1)Cc1ccccc1OC2 (stereo not drawn) | -45.5% |
| C=C(C)COc1cccc(CNC(CC)c2ccnn2C)c1 (stereo not drawn) | 66.6% |
| COc1ccnc(N2CCN(Cc3ncc(C(C)(C)C)o3)CC2)n1 | 9.76% |
| Cc1cc(C(=O)N2CCCC3(CNC(=O)O3)C2)c2c(C)nn(C)c2n1 (stereo not drawn) | 54.1% |
| COc1ccc(CN2CC[C@H]3O[C@@H](C(=O)NCC4CC4)CC[C@H]32)cc1 | 53% |
| O=C(c1cnccn1)N1CCCC2(CCN(Cc3ccc(F)cc3)C2)C1 (stereo not drawn) | 8.03% |
| O=C(NCCn1nc(-n2cncn2)ccc1=O)c1ccsc1 | 6.12% |
| Cn1ccnc1-c1nccn1-c1cccc(CN2CCCC2)c1 | 39.9% |
| CCCOc1cc(C)ccc1NC(=O)N(C)C | 24.2% |
| Cc1cnc(N2CCC3(CC2)CCN(c2cncnc2)C3=O)nc1 | 40.8% |
| Cc1cc(C(=O)N2CCN(S(C)(=O)=O)[C@@H](C)C2)c(F)cc1F | -14.2% |
| NC(=O)C1CCN(CCc2ccc(NCc3cccnc3)cc2)CC1 | 25.3% |
| Cc1ccc(CN2Cc3nccn3CC(Cn3cncn3)C2)s1 (stereo not drawn) | -9.02% |

| Structure (SMILES) | INHIBITION |
| --- | --- |
| O=C(CCc1cncc(F)c1)NS(=O)(=O)c1ccc(F)cc1F | 30.3% |
| COc1ccc(Cc2noc(-c3ccc(NC(C)CO)nc3)n2)cc1 (stereo not drawn) | 52.2% |
| CSCCCN1C[C@H](NC(=O)c2cnn(C)c2)[C@@H](C2CC2)C1 | 12.6% |
| CCc1nc(C(=O)N2CCN(CC)CC2)nn1-c1ccccc1Cl | 4.52% |
| Cc1nc(C)n(CC2CCCN(CCc3ccncc3)C2)n1 (stereo not drawn) | 24% |
| CCCc1nc(C)cc(N2CCC3(CCC(=O)N(CC(N)=O)C3)CC2)n1 | -42.1% |
| CC(CS(C)(=O)=O)N(C(=O)c1ccc(Cl)s1)C1CC1 (stereo not drawn) | 52.1% |
| Cc1ccccc1Cc1nc(CSc2nnc(N)n2C)no1 | 10.7% |
| Cc1cc(S(=O)(=O)NCC(O)c2sccc2C)ccc1F (stereo not drawn) | 13.9% |
| Cc1cnc(NC2CCc3c(ccc(=O)n3CC3CC3)C2)nc1 (stereo not drawn) | 81.5% |
| CN(C)C(=O)C1CCc2nnc(C(C)(C)C)n21 (stereo not drawn) | -7.25% |
| CCc1nnc(CN(CC)C(=O)C2CC(=O)N(C3CCCC3)C2)o1 (stereo not drawn) | 43.2% |
| Cc1nc2ccc(C(=O)N3CCC(COc4ccccn4)CC3)cc2[nH]1 | -6.73% |
| COCCC(=O)N1C[C@@H](c2ccccc2F)[C@@]2(CCCC(=O)N2)C1 | 29.5% |
| OC1(Cn2ccc3ncccc32)CCN(Cc2cccnc2)CC1 | 35.2% |
| CCS(=O)(=O)CCSc1ccc(Cl)cc1 | 18.6% |
| Cc1cc(C(=O)NCc2ccc(-c3n[nH]cc3C(=O)N(C)C)cc2)on1 | 39.35% |
| CCCC(=O)NCCc1cc(N2CCN(C(C)=O)CC2)nc(C2CC2)n1 | 46% |
| CSc1ccc(CN(C(=O)c2cc[nH]n2)C2CC2)cc1 | 59.1% |
| CCN1CC[C@]2(CN(C(=O)C3CCOCC3)C[C@H]2c2ccccc2)C1=O | 20.1% |
| CCc1ncc2c(n1)CN(c1cc(N3CCN(C)CC3)nc(N)n1)C2 | 19.7% |
| COCCN1CCC(c2cncc(-c3cccc(Cl)c3)n2)CC1 | -5.71% |

| Structure (SMILES) | INHIBITION |
| --- | --- |
| CCOc1cc(C(=O)N2CCCC(c3nc(C)c(C)s3)C2)ccn1 (stereo not drawn) | 48.4% |
| Cc1cccc(CN2CCO[C@@H]3CC(COc4ccccn4)C[C@H]32)n1 (stereo partly drawn) | 35.5% |
| CC(C(=O)N1CCCN(Cc2cnn(C)c2)CC1)n1ccnc1 (stereo not drawn) | 48.1% |
| Cc1ccc2nc(C(=O)N(C)[C@@H]3CC[C@@H](N4CCCC4)[C@@H]3O)cn2c1 | 1.068% |
| CC1=C(C(=O)NCCc2n[nH]c3c2CCCC3)C(C)NC(=O)N1 (stereo not drawn) | -22.3% |
| O=C1CCCN1CCCNCc1cc(O)c2cccc(F)c2n1 | -15.8% |
| CCCn1ncc(CN2C[C@@H]3CCCN3C[C@@H]2Cc2ccccc2)c1C | 29.3% |
| Cc1cccc(C(=O)N2CCC3(CCN(c4cnn(C)c4)C3=O)C2)n1 (stereo not drawn) | 24.9% |
| CS(=O)(=O)N1C[C@H]2CC[C@@H](C1)N(CCC(=O)NCc1ccco1)C2 | 13.2% |
| Cc1ccccc1C(=O)N1CCC2(CCC(C(=O)NCC3CC3)O2)CC1 (stereo not drawn) | -3.58% |
| CC(C)N1c2sc(-c3ccsc3)nc2CC1C(=O)NC1CC1 (stereo not drawn) | 26.5% |
| CC(C)N(CCNC(=O)c1n[nH]c2ccccc12)C(C)C | 24.8% |
| Cc1ncsc1CN1C[C@H](C(=O)NCC2CC2)[C@@H]2CCO[C@@H]2C1 | 24.9% |
| CN(Cc1cn(CC2CCNCC2)nn1)CC1CCCCO1 (stereo not drawn) | -1.04% |
| CNc1ccc(CC2CCCN(C(=O)c3c(C)noc3C)C2)nn1 (stereo not drawn) | 21.9% |
| Cc1nc(CN2CCc3ncnc(-c4ccc(F)cc4)c3CC2)cs1 | 15.4% |
| O=C(c1cnc2n1CCN(Cc1ccccc1)C2)N1CCCC1 | 17.1% |
| CC(=O)NCC1CCC2(CCN(c3ncnc4oc(C)nc34)CC2)O1 (stereo not drawn) | 34.9% |
| CCC(CC)C(=O)NC1CCCc2nc(N3CCOCC3)ncc21 (stereo not drawn) | 7.52% |
| Cc1ccc(C(=O)N2CCC3(CCN3c3ncccn3)C2)cn1 (stereo not drawn) | 78.9% |
| CS(=O)(=O)N1CCN(CC(=O)Nc2cccc(Cl)c2)CC1 | 6.83% |
| CN(C)S(=O)(=O)N1CCOCC1CC(=O)NCCOc1ccccc1 (stereo not drawn) | 23.5% |

| Structure (SMILES) | INHIBITION |
| --- | --- |
| Cc1n[nH]cc1CNC1CCN(c2ccc(F)cc2)CC1 | 49.9% |
| O=C(NC1CC1)C1CCN(c2snc3ccccc23)CC1 | 37.9% |
| Cc1cc(CN2C[C@@H]3CCCO[C@@H]3[C@H](N(C)C(C)C)C2)no1 | 71.6% |
| Cn1cccc1C(=O)N[C@@H]1CN(CC2CC2)[C@@H]2COC[C@@H]21 | 0.547% |
| O=C(CC1CC1)N[C@@H]1CN(Cc2ccc(F)cc2)C[C@@H]2CCCO[C@@H]21 | -6.23% |
| CC(C)CC(NC(=O)OC(C)(C)C)C(N)=O (stereo not drawn) | 13.9% |
| COc1ncccc1CN1C[C@@H]2CN(c3ncccn3)C[C@@H]2C1 | 47.4% |
| O=C(CC1=CSC2=NCCN12)N1CCCC(CCc2cccc(F)c2)C1 (stereo not drawn) | 68.5% |
| C=Cn1ncc(CN2C[C@@H]3C[C@@H](O)CN3C[C@H]2Cc2ccccc2)c1C | 13% |
| Cc1cc2c(c(-c3c[nH]c(C)n3)c1)OC(CN)C2 (stereo not drawn) | 11.6% |
| O=C(Nc1cccnc1)NC(CCCO)c1ccccc1 (stereo not drawn) | 14.1% |
| O=C(NC1CC(F)(F)C1)[C@]12COC[C@H]1CN(Cc1ccccc1)C2 | 61.1% |
| CN(CCc1cnn(C)c1)C(=O)Cn1c(=O)[nH]c2ccccc21 | 27% |
| CN(Cc1nccn1CC(F)(F)F)C(=O)c1ccc2c(c1)OCO2 | 6.33% |
| C(=C\c1ccccc1)/CNCC1CCc2nncn2C1 (stereo not drawn) | 17.1% |
| O=C(NCCn1cccc1)C(c1ccccc1)N1CCCC1 (stereo not drawn) | 15.4% |
| COc1ccc(C(=O)NC2CCN(c3ncccn3)CC2)cc1F | 46.1% |
| O=C(c1cccnc1)N1CCC2(CC1)CCN(c1ccsc1)C2=O | 16.6% |
| COc1c(C2CCCN2CC(=O)N(C)c2nccs2)c(C)nn1C (stereo not drawn) | 8.7% |
| CC(C)CN1CCC(NC(=O)c2ccc(F)cc2I)CC1 | 50.1% |
| COC(=O)C(CNC(=O)Nc1nncs1)Cc1ccc(F)cc1 (stereo not drawn) | 37.6% |
| Cn1nc(CN2CCCC2)c2c1CN(C(=O)c1cccnc1)CC2 | -31.3% |

| Structure (SMILES) | INHIBITION |
| --- | --- |
| O=C(CC1CCCCC1)N1CCN(C(=O)NCc2ccccn2)CC1 | 12.7% |
| CNC(=O)C1CCCN(c2nc3c(-c4ccccc4)csc3c(=O)[nH]2)C1 (stereo not drawn) | 11.6% |
| CNC(=O)CC1CC2(CCN(c3ncccn3)CC2)c2ccccc21 (stereo not drawn) | 55.6% |
| CN(CCc1cccc2ccccc12)Cc1nc(N)nc(N(C)C)n1 | 90.3% |
| CN1CCN(C(=O)[C@H]2C[C@@H]3CN(c4ncc(F)cn4)C[C@@H]3N2C)CC1 | -1.15% |
| CCN1CC[C@]2(CN(C(=O)[C@H]3CCCO3)C[C@H]2c2ccccc2)C1=O | 52.3% |
| Cc1nc(C2CCCN(C(=O)c3ccc(N4CCCC4)nn3)C2)no1 (stereo not drawn) | -19.4% |
| CCOc1ccc(NCC(=O)NCC(=O)N2CCCC2)c(C(F)(F)F)c1 | 16.5% |
| CN(Cc1ccccc1)C(=O)Cn1nc(N2CCOCC2)ccc1=O | -28.7% |
| CC(C)c1ccc(OCn2ccc(C(=O)N3CCCC3)n2)cc1 | 83.4% |
| CC1CCN(CCCNS(=O)(=O)Cc2ccccc2F)CC1 | 26.9% |
| CCC1CCCCN1C(=O)Cn1nc(-c2cc(C)oc2C)cc(N)c1=O (stereo not drawn) | 37.5% |
| c1cnc(-c2nc(CN3CCCN(Cc4cccs4)CC3)cs2)nc1 | 39.75% |
| O=C(Cn1cnc2sccc2c1=O)NCCc1nnc2ccccn12 | 46.4% |
| CC1(C)CC(N(Cc2ccccc2)Cc2cccnc2)CC(C)(C)N1 | 65.4% |
| CNC(=O)c1cc(C)n(-c2cccc(OC)c2)c1C | -3.2% |
| CCCS(=O)(=O)N1CCO[C@H]2[C@@H](Oc3cccnc3)CC[C@@H]21 | 10.5% |
| CC(CC(=O)N1CCCS1(=O)=O)c1ccccc1C(F)(F)F (stereo not drawn) | 50.1% |
| CN(C)C(=O)COCC1CN(Cc2ccco2)Cc2ncn(C)c21 (stereo not drawn) | 39.5% |
| Cc1nnn2c1COC(CNCc1ccccn1)C2 (stereo not drawn) | 39.3% |
